In the library only some 4.8% were active in any assay of this set; here they are far more common.
hcDAF-12 act: activates DAF-12 receptor from parasite H. contortus; HEK293 hcDAF-12 lit1-tk-luc reporter, luminescence; 0% DMSO, 100% Δ7-dafachronic acid; activation, % at 6.8 µM; actives 1.4% (n = 370,000); AID 652067;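 active means activation above the mean of all tested compounds plus 3 SD, cut at about 5.5% in these data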;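 further: 100% = response to 3 µM Δ7-dafachronic acid high control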
DAX1 inh-1: inhibitors of human orphan nuclear receptor DAX1 (NR0B1); inhibition, % at 6.75 µM; HEK293 Gal4-DAX1 luciferase reporter, luminescence; actives 0.99% (n = 340,000); P51843;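 active means inhibition above the mean over all tested compounds plus 3 SD, cut at about 4.2% in these data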;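 further: 0% = DAX1-transfected cells with DMSO and 100% = empty-vector control cells with DMSO; inhibition shows as a rise in luminescence from relieved DAX1 repression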
Target sequence (P51843 207-470 limits assumed): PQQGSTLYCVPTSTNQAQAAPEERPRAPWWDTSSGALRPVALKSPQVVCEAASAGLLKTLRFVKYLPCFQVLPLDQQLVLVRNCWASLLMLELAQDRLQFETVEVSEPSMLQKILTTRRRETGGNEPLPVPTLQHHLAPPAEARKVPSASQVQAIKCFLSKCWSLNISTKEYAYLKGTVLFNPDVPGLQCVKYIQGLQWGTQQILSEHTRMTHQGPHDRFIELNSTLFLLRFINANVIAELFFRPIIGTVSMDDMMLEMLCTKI
DAX1 inh-2: DAX1 (NR0B1) inhibition, primary screen; actives 1.1% (n = 370,000); inhibition, % at 6.8 µM; AID 652010; HEK293T StAR-luciferase reporter, SF-1/DAX-1 repression relief;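 active means inhibition above the mean over all tested compounds plus 3 SD, cut at about 3.6% in these data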;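 further: 0% = DAX-1 cells with DMSO and 100% = cells lacking DAX-1 with DMSO; higher inhibition means more luminescence from relief of DAX-1 repression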
hgDAF-12 ag: activates the H. glycines DAF-12 receptor ligand-binding domain; activation, % at 6.8 µM; HEK293 GAL4-hgDAF12 UAS-luciferase reporter, agonist luminescence; normalized to butyrate control; AID 687014; actives 1.8% (n = 370,000);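 active means activation above a cutoff set at the mean of all screened compounds plus 3 SD, cut at about 10% in these data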;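 further: 0% = DMSO wells and 100% = sodium butyrate wells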
ssDAF-12 act: activates DAF-12 receptor from parasite S. stercoralis; HEK293 ssDAF-12/GRIP1 lit1-tk-luc reporter, luminescence; % of 3 µM dafachronic acid response; activation, % at 6.8 µM; actives 1% (n = 370,000); AID 652126;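 active means activation above the mean over all tested compounds plus 3 SD, cut at about 0.9% in these data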;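 further: 0% = DMSO-only wells and 100% = 3 µM delta7-dafachronic acid wells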
SMARCA2 activ: increases SMARCA2 function in MMTV reporter cells; AID 652017; MG213 cells, MMTV-luciferase reporter, dexamethasone, overnight; actives 1% (n = 370,000); activation, % at 9.1 µM; in the data active means activation above about 7.8%;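 further: 0% = vehicle wells and 100% = reference activator wells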
DAX1 inh confirm: confirmation of human DAX1 (NR0B1) inhibitors. actives 87% (n = 2,400). shares compounds with DAX1 inh-2. inhibition, % at 6.8 µM. HEK293T StAR-promoter luciferase reporter, SF-1/DAX-1 repression;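 active means inhibition above the average of every tested compound plus 3 SD, cut at about 3.8% in these data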;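 further: 0% = DAX-1 cells with DMSO and 100% = no DAX-1 control cells with DMSO; active compounds raise luminescence by relieving repression of the StAR reporter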
SF1 mutant ctr: counter-screen for DAX1 inhibitors: nonselective inhibitors with SF-1 AF2 mutant. inhibition, % at 6.8 µM. actives 78% (n = 2,400). HEK293 StAR-luciferase, luminescence. shares compounds with DAX1 inh-2. AID 652136;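 active means inhibition above the mean of all tested compounds plus 3 SD, cut at about 3% in these data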;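 further: 0% = DAX-1 transfected cells with DMSO and 100% = cells without DAX-1 with DMSO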
An asterisk follows results filed as active; / = not tested or not shown.

SMILES	hcDAF-12 act	DAX1 inh-1	DAX1 inh-2	hgDAF-12 ag	ssDAF-12 act	SMARCA2 activ	DAX1 inh confirm	SF1 mutant ctr
CC(C)c1ccc(NC(=O)c2ccc3snnc3c2)cc1	5	1	5.0*	12*	0	2	3	1
COc1cccc(-c2nc3ccc(C(=O)N4CCCC(O)C4)cc3o2)c1 (configuration not stated)	2	0	5.3*	9	0	4	7.4*	7.4*
O=C(/C=C/c1ccc(S(=O)(=O)N2CCOCC2)cc1)NCc1ccccc1F	0	0	5.0*	-3	-1	-2	0	1
Cc1cc(S(=O)(=O)Nc2ccc(C(=O)NCC3(N4CCCCC4)CCCCC3)cc2)ccc1F	1	2	7.4*	1	0	-2	7.6*	6.1*
COc1ccc(-n2ncc3c(N4CCC(C)CC4)ncnc32)cc1	6.5*	-1	6.6*	10*	1	1	12*	4.5*
O=C(COC(=O)/C=C/c1cccc(F)c1)Nc1ncccn1	0	-2	0	1	-1	-5	/	/
COc1cccc(/C=C2/Sc3ccc(C(=O)NCCN4CCCC4)cc3NC2=O)c1	0	0	10*	3	-1	4	4.6*	3.2*
COc1ccc(C2=NOC(C(=O)Nc3cc(C)on3)C2)cc1 (configuration not stated)	2	3	0	1	-2	0	/	/
O=C(Nc1ccc(F)cc1F)c1ccc2c(=O)n3c(nc2c1)CCC3	3	0	11*	13*	0	5	7.9*	6.5*
COc1ccc(Cn2cc(CN3CC(N4CCN(C5CCN(C)CC5)CC4)CS3(=O)=O)nn2)cc1 (configuration not stated)	0	/	7.6*	-1	-1	6	2	-1
Cc1ccc(OCC(=O)NC(=S)Nc2ccc(Br)c(C)n2)cc1	-1	-1	2	1	-1	-3	/	/
CC1(C)CCCN(C(=O)c2ccc3c(c2NCCO)C(=O)c2ccccc2C3=O)C1	1	-2	0	-1	-2	-3	/	/
C/C(=N\NC(=O)c1ccco1)c1ccc(NC(=O)C(F)(F)F)cc1	5	2	7.2*	9	-1	3	2	1
COc1ccc(CCCc2nnc(SCC(=O)NN)o2)cc1	-2	-1	0	-3	-2	-3	/	/
CSc1cccc(NC(=O)Cn2cccc2)c1	-1	1	-1	0	-2	-3	/	/
Cc1cc(C(=O)CSc2nnnn2C)c(C)n1CCc1ccc(F)cc1	4	1	0	2	0	-2	/	/
O=C(Nc1ccc(N2C(=O)CC(c3ccccc3)C2=O)c(Cl)c1)c1ccccn1 (configuration not stated)	0	/	/	-1	-1	/	/	/
O=C(Nc1ccc(F)cc1)c1ccccc1NC(=O)C1CC=CCC1C(=O)O (configuration not stated)	1	0	1	5	-1	0	/	/
Cc1nn(C)cc1C(C(=O)NC1CCCCC1)N(Cc1ccccc1Cl)C(=O)c1cnccn1 (configuration not stated)	0	0	0	-1	-2	1	/	/
CCCc1cc(=O)oc2cc(C)cc(OCC(=O)Nc3ccccn3)c12	0	0	-1	2	-2	0	/	/
COc1ccc(C(CNC(=O)c2oc3ccc(OC)cc3c2C)N2CCCC2)cc1 (configuration not stated)	0	0	5.0*	2	-1	0	6.1*	4.2*
O=C(CSC(=S)N1CCCCC1)c1ccccc1	3	-1	2	9	-1	5	/	/
NS(=O)(=O)c1cc2c(cc1Cl)NCNS2(=O)=O	-1	0	0	-2	-1	-5	/	/
CC(=O)Nc1ccc2nc(-c3ccccn3)[nH]c2c1	2	1	2	10	-1	3	/	/
O=C(O)c1cccc(Nc2nc3ccccc3nc2NS(=O)(=O)c2ccc(F)cc2)c1	0	-1	6.6*	2	0	-1	3	3.9*
SMILES	hcDAF-12 act	DAX1 inh-1	DAX1 inh-2	hgDAF-12 ag	ssDAF-12 act	SMARCA2 activ	DAX1 inh confirm	SF1 mutant ctr
COC(=O)c1ccc2c(c1)C(=O)/C(=C/c1ccc(O)cc1)O2	-1	1	0	4	0	4	/	/
Cc1nnc2ccc(-c3ccc(NC(=O)c4ccco4)cc3)nn12	-1	1	0	-1	-2	2	/	/
O=[N+]([O-])c1ccc(F)cc1OCc1nc(-c2cccs2)no1	6.1*	4	6.9*	12*	1.1*	0	8.7*	4.8*
CS(=O)(=O)N(CC(=O)N1CCCCC1)c1ccc2c(c1)OCO2	0	0	0	1	-2	5	/	/
Cc1cccc(NC(=O)NC2CCCCCCC2)c1	1	1	5.7*	8	0	6	4.9*	3.6*
COc1ccc(CN(C)C(=O)[C@H]2O[C@@H](n3ccc(=O)[nH]c3=O)[C@H](O)[C@@H]2O)cc1OC	0	/	4.7*	-1	-1	-7	0	0
COc1ccc2oc(C(=O)N3CCc4ccccc43)c(C)c2c1	4	-2	11*	7	1	0	15*	5.3*
Cc1c(C(=O)OCC(=O)NCc2ccco2)oc2ccccc12	-2	1	4.5*	2	-1	-2	1	1
Cc1cccc(C(=O)NNC(=O)C2CCCCC2)c1O	0	3	4.6*	1	-1	-3	2	1
CC1Sc2ccc(C(=O)OCc3ccccc3Cl)cc2NC1=O (configuration not stated)	2	2	6.1*	6	-1	2	7.3*	5.9*
O=C(Nc1ccc2c(c1)OCCO2)c1ccc(Br)s1	5.8*	-2	5.9*	12*	1.5*	-1	14*	5.6*
COc1ccc(-c2cn3cc(C)ccc3n2)cc1F	5.6*	-2	4.8*	10	0	3	12*	1
CCc1nnc(NC(=O)c2sc3nc4c(cc3c2N)CCCCCC4)s1	3	3	2	2	-1	-2	/	/

Screening results (PubChem)
